For 13 compounds, Potency results are on record in PubChem BioAssay (Tox21).

Assay [1] is described as follows: qHTS assay to identify small molecule antagonists of the thyroid receptor (TR) signaling pathway (AID 743065). Note: nearly all actives have a fitted effect of over 55% in size. Note: potency is the fitted concentration of half-maximal effect. An outline of the steps:
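Antagonism measured as loss of luciferase signal in GH3 cells stably carrying a TRE-luciferase reporter, co-treated with compound and T3 (1 nM final) for 23.5 h at 37 C. Viability was read in the same well by CellTiter-Fluor.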
A general note: qHTS replaces the single test concentration by a dilution series.

For assay [2], the system named is thyroid hormone receptor (rat, GH3 cells). Put plainly: qHTS assay to identify small molecule agonists of the thyroid receptor (TR) signaling pathway (AID 743066; calls by dose curve).
Assay [3] is described as follows: qHTS assay to identify small molecule antagonists of the estrogen receptor alpha (ER-alpha) signaling pathway - cell viability counter screen (AID 743074; calls by dose curve;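 note: HEK293 cells carrying ER-alpha-UAS-bla reporter stimulated with 17beta-estradiol; nearly all actives have a fitted effect of over 45% in size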; note: potency is the fitted concentration of half-maximal effect).
Assay [4] in a line: qHTS assay to identify small molecule antagonists of the estrogen receptor alpha (ER-alpha) signaling pathway using the BG1 cell line - cell viability counter screen (AID 743081).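 Note: compound given together with 17beta-estradiol as the ER stimulus; series mostly up to about 70 µM; nearly all actives have a fitted effect of over 45% in size.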
For the next assay, the target named is Aromatase (Homo sapiens) (UniProt P11511). Put plainly: qHTS assay to identify aromatase inhibitors (AID 743083). Note: nearly all actives have a fitted effect of over 55% in size. Note: potency is the fitted concentration of half-maximal effect.
Assay [5] in a line: qHTS assay to identify aromatase inhibitors - cell viability counter screen (AID 743084).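 Note: cells stimulated with testosterone during compound exposure; nearly all actives have a fitted effect of over 55% in size.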 Note: potency is the fitted concentration of half-maximal effect.
Assay [6] deals with Aryl hydrocarbon receptor (Homo sapiens) (UniProt P35869). Briefly: qHTS assay to identify small molecule that activate the aryl hydrocarbon receptor (AhR) signaling pathway (AID 743085).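 For activation: HG2L7.5c1 human HepG2 liver cells with stably integrated DRE-driven firefly reporter; series mostly up to about 70 µM.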 Note: nearly all actives have a fitted effect of over 15% in size. Note: potency is the fitted concentration of half-maximal effect. An outline of the steps:
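Stably transfected human liver carcinoma cells (HG2L7.5c1; 20 DRE-firefly luciferase) were incubated 5 h, dosed, and kept 24 h at 37C. Agonism was scored from increased luciferase luminescence.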

A short description of assay [7]: qHTS assay to identify small molecule that activate the aryl hydrocarbon receptor (AhR) signaling pathway - cell viability counter screen (AID 743086).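 Note: HepG2 liver cells carrying the AhR DRE luciferase reporter; series mostly up to about 70 µM; nearly all actives have a fitted effect of over 45% in size.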 An outline of the steps:
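Cytotoxicity counter screen: CellTiter-Fluor signal (30 min, 37 C) in 4000 HepG2 cells/well carrying the DRE-luciferase reporter, following 24 h compound exposure at 37 C.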

Assay [8] concerns the target Peroxisome proliferator-activated receptor gamma (Homo sapiens) (UniProt P37231). Briefly: qHTS assay to identify small molecule agonists of the peroxisome proliferator-activated receptor gamma (PPARg) signaling pathway (AID 743094; active = well fitted activation curve with a large enough effect in the signal ratio in the repeat runs, not every such curve was filed as active; the % refers to the signal ratio). The method in brief: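 Beta-lactamase FRET fluorescence was the read-out after a 1 h room-temperature substrate step, following 17 h compound treatment at 37C of HEK293H cells expressing a UAS-driven bla reporter responsive to PPARg.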

The target is the same in assay [9]. Put plainly: qHTS assay to identify small molecule antagonists of the peroxisome proliferator-activated receptor gamma (PPARg) signaling pathway (AID 743191; calls by dose curve; note: nearly all actives have a fitted effect of over 30% in size; note: potency is the fitted concentration of half-maximal effect). An outline of the steps:
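Beta-lactamase reporter under UAS control in HEK293H PPARg-bla cells; compound treatment 17 h at 37C. Read-out: fluorescence intensity after 1 h room-temperature incubation with LiveBLAzer B/G FRET substrate.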

Assay [10] in a line: qHTS assay to identify small molecule antagonists of the peroxisome proliferator-activated receptor gamma (PPARg) signaling pathway - cell viability counter screen (AID 743194). Note: nearly all actives have a fitted effect of over 55% in size. Particulars: Potency: co-treated with 50 nM rosiglitazone unless noted. An outline of the steps:
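Viability was measured as CellTiter-Glo luminescence in GeneBLAzer PPARg UAS-bla HEK293H cells. These cells had been exposed 17 h at 37 C to compounds together with rosiglitazone at 50 nM final, with the beta-lactamase readout taken in the same wells.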

The nature of assay [11]: qHTS assay for small molecule agonists of the antioxidant response element (ARE) signaling pathway - cell viability counter screen (AID 743203; calls by dose curve; note: nearly all actives have a fitted effect of over 55% in size). The method in brief: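 HepG2 cells carrying ARE-driven beta-lactamase; 2,000 cells/well; 5 hrs plating; compound pinned from DMSO; 16 hrs 37C/5% CO2; CellTiter-Glo added; 30 min RT; luminescence.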
Assay [12] is described as follows: qHTS assay for small molecule activators of the heat shock response signaling pathway - cell viability counter screen (AID 743209). Note: nearly all actives have a fitted effect of over 50% in size. Note: potency is the fitted concentration of half-maximal effect. An outline of the steps:
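Luminescence from CellTiter-Glo, added after the beta-lactamase FRET read, gave the viability signal. Cells were HSE-bla HeLa treated with DMSO-dissolved compounds for 5 h at 37 C following overnight plating.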

Assay [13] is described as follows: qHTS assay to identify small molecule agonists of the peroxisome proliferator-activated receptor delta (PPARd) signaling pathway - cell viability counter screen (AID 743211). Note: nearly all actives have a fitted effect of over 55% in size. The method in brief: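 In the same wells used for beta-lactamase reporter measurement, cytotoxicity is scored by CellTiter-Glo. HEK293H PPARd-bla cells receive compound for 17 h at 37C following a 5 h settling period.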

For assay [14], the target named is Estrogen receptor (Homo sapiens) (UniProt P03372). Put plainly: qHTS assay to identify small molecule antagonists of the estrogen receptor alpha (ER-alpha) signaling pathway (AID 743069; active = well fitted curve in the direction sought with a large enough effect in the signal ratio in the repeat runs, not every such curve was filed as active; the % refers to the signal ratio). An outline of the steps: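 ER-alpha-UAS-bla GripTite HEK293 line; 2% charcoal-stripped FBS overnight; plated, 4 hr 37C/5% CO2; cpd in DMSO + 17beta-estradiol, 18 hr 37C; LiveBLAzer B/G FRET substrate 2 hr RT; fluorescence intensity.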

Assay [15] has the same target. Briefly: qHTS assay to identify small molecule agonists of the estrogen receptor alpha (ER-alpha) signaling pathway (AID 743075; calls by dose curve;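 note: HEK293 GripTite cells with ER-alpha and UAS-driven beta-lactamase reporter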).
Assay [16] shares this target. Briefly: qHTS assay to identify small molecule agonists of the estrogen receptor alpha (ER-alpha) signaling pathway using the BG1 cell line (AID 743079). Note: nearly all actives have a fitted effect of over 20% in size.
Assay [17] in a line: qHTS assay for small molecule agonists of the antioxidant response element (ARE) signaling pathway (AID 743202; active = well fitted activation curve with a large enough effect in the signal ratio in the repeat runs, not every such curve was filed as active; the % refers to the signal ratio; note: potency is the fitted concentration of half-maximal effect). An outline of the steps:
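Quantitative high-throughput format in HepG2 cells bearing an integrated ARE-beta-lactamase reporter. Compound exposure lasted 16 h at 37 C, and fluorescence was read 2 h after adding LiveBLAzer B/G substrate at room temperature.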

A short description of assay [18]: qHTS assay to identify small molecule antagonists of the estrogen receptor alpha (ER-alpha) signaling pathway using the BG1 cell line (AID 743080; calls by dose curve;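 note: BG1 cells stimulated with 17beta-estradiol alongside compound; nearly all actives have a fitted effect of over 25% in size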; note: potency is the fitted concentration of half-maximal effect). An outline of the steps:
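Readout is ONE-Glo luminescence, taken 30 min at room temperature after reagent addition, preceded by a CellTiter-Fluor viability read; BG1-Luc-4E2 cells had received compound and 17beta-estradiol for 21.5 h at 37 C.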

Assay [19] can be described thus: qHTS assay for small molecule activators of the heat shock response signaling pathway (AID 743210; active = well fitted activation curve with a large enough effect in the signal ratio in the repeat runs, with a control signal flat, not every such curve was filed as active; the % refers to the signal ratio;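 note: HeLa cells with beta-lactamase reporter driven by heat shock elements; series mostly up to about 63 µM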). An outline of the steps:
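HeLa HSE-bla cells, overnight plating; cpd in DMSO 5 h, 37 C; LiveBLAzer B/G FRET substrate 2.5 h RT; fluorescence intensity read.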

Values joined by “and” are separate entries in the source; they are usually repeats but may differ in a detail not shown here. Equal entries are not always repeated. Records with an inconclusive call do not appear. Where a structure was tested more than once in an assay, its records may differ in their call. Active and inactive are the calls of the source. Unless noted, calls come from the whole dose curve; as a rule, active = well fitted curve in the direction sought with a large enough effect in the repeat runs; inconclusive = weak or mixed curves; inactive = no such curve, though single readings can be large; an effect the other way counts as inactive or inconclusive.

Estrogen receptor (Homo sapiens), sequence (P03372 whole entry, looked up): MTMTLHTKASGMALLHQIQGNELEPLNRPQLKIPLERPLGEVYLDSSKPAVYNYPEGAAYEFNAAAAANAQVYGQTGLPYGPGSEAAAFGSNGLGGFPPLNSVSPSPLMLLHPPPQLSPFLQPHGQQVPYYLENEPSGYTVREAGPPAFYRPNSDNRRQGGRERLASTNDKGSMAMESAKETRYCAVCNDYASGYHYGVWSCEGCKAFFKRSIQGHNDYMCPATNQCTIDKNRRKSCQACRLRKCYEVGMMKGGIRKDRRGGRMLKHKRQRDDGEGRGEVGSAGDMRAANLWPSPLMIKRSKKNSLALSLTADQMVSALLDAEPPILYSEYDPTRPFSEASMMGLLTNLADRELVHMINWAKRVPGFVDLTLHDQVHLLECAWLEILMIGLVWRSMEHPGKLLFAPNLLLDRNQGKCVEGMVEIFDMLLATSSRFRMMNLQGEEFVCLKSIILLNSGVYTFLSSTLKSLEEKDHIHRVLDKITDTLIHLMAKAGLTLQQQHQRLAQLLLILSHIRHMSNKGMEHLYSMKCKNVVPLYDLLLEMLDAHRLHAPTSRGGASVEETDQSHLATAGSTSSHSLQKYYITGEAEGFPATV
Aryl hydrocarbon receptor (Homo sapiens), sequence (P35869 whole entry, looked up): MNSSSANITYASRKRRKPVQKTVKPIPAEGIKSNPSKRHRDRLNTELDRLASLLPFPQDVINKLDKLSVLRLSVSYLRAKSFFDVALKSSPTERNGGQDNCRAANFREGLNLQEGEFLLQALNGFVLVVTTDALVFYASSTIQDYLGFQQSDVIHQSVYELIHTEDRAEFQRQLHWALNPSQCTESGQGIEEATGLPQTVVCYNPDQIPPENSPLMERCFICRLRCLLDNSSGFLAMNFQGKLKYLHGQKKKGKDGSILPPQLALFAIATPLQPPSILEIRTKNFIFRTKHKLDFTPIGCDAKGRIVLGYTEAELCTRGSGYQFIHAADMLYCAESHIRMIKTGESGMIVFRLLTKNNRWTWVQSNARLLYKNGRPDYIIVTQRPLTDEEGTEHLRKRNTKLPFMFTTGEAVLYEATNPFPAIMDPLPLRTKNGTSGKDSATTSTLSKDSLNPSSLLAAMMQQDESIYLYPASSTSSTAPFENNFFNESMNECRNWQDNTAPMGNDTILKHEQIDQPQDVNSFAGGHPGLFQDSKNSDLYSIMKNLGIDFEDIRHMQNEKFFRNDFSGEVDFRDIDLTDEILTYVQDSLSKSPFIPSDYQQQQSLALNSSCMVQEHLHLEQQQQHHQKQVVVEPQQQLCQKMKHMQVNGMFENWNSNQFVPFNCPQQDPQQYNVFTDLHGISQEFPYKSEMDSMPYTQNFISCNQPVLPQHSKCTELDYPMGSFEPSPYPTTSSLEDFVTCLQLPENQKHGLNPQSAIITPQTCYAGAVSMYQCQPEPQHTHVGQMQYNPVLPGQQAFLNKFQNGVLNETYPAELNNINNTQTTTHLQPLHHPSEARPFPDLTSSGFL
Peroxisome proliferator-activated receptor gamma (Homo sapiens), sequence (P37231 whole entry, looked up): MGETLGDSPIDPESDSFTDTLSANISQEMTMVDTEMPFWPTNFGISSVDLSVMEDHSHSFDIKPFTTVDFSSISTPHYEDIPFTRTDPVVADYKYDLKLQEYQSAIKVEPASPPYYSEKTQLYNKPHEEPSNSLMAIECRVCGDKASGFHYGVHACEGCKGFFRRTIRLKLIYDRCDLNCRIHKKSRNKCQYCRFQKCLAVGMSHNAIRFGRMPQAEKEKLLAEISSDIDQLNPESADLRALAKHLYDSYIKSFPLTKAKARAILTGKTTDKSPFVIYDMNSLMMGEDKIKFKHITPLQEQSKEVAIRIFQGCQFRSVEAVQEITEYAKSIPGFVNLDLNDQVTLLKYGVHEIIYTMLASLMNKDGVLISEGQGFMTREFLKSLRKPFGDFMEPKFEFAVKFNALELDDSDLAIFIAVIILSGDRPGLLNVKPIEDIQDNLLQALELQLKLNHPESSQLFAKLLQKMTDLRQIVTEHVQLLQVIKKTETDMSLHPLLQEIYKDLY
Aromatase (Homo sapiens), sequence (P11511 whole entry, looked up): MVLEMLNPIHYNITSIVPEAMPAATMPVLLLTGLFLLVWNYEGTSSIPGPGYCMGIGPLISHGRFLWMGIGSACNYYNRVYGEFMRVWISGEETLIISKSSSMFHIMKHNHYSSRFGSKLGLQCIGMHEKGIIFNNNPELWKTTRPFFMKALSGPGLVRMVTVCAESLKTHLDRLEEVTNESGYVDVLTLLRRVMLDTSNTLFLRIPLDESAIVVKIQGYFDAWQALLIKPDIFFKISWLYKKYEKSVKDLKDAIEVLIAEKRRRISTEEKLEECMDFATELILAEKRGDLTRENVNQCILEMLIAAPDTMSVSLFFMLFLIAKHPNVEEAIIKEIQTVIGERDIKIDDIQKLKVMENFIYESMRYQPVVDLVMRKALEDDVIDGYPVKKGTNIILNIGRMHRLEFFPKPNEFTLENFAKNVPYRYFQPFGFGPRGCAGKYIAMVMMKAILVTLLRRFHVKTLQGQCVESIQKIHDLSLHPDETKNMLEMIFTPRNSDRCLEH

On to `Oc1cc(Cl)c(Cl)cc1Cl`, for which the Potency result (in assay [1]; in assay [2]; in assay [3]; in assay [4]; in the assay with Aromatase (Homo sapiens); in assay [5]) was “inactive” throughout. Also, the Potency result in [6], in [7], in assay [8], in assay [9], in assay [10] and in assay [11] was “inactive” in each case. The Potency entry in [12] and in [13] was “inactive” in each case.

Consider `Cc1c(COC(=O)[C@@H]2[C@H](/C=C(\Cl)C(F)(F)F)C2(C)C)cccc1-c1ccccc1`, for which the Potency in assay [1] is 15 µM (active) and 15.3 µM (active); in assay [3], 26.9 µM (active). Moreover, the Potency result (in assay [2]; in [14]; in assay [15]; in assay [16]; in [4]; in the assay with Aromatase (Homo sapiens)) was “inactive” in each case. The Potency result in assay [5], in [7], in assay [10], in assay [17], in [11] and in assay [12] was “inactive” throughout. The Potency result in assay [13] was “inactive”.

Regarding `CCCCOCCOP(=O)(OCCOCCCC)OCCOCCCC`, the Potency in [1] is 24.4 µM (active) and 19.3 µM (active). In addition, the Potency result in assay [2], in assay [14], in assay [15], in assay [16], in assay [18] and in assay [4] was “inactive” in each case. For the same compound, the Potency result (with Aromatase (Homo sapiens); in assay [5]; in [7]; in [8]; in assay [9]; in assay [10]) was “inactive” throughout. The Potency result in [11], in [12] and in [19] was “inactive” each time.

`O=c1oc2ccccc2c(O)c1C(CC(O)c1ccc(-c2ccc(Br)cc2)cc1)c1ccccc1` (configuration not stated): the Potency in assay [1] is 29.8 µM (active) and 57.9 µM (active); in [12], 41.3 µM (active). The Potency result in assay [2], in [3], in [15], in assay [16], in [18] and in assay [4] was “inactive” throughout. Moreover, the Potency entry (with Aromatase (Homo sapiens); in assay [5]; in assay [7]; in [11]; in assay [13]) was “inactive” in each case.

As for `O=Cc1ccco1`, the Potency entry (in assay [1]; in assay [2]; in assay [3]; in assay [4]; with Aromatase (Homo sapiens); in assay [5]) was “inactive” each time. Besides, the Potency result in assay [7], in assay [10], in assay [17], in [11], in [12] and in assay [19] was “inactive” each time. In assay [13], the Potency entry was “inactive”.

Regarding `NNC(N)=S`, the Potency result in [1], in [2], in [14], in [15], in assay [16] and in assay [18] was “inactive” throughout. Besides, the Potency entry in [4], in [7], in [8], in assay [9], in assay [10] and in assay [17] was “inactive” each time. Besides, the Potency entry in assay [11] was “inactive”. In addition, the Potency in the assay with Aromatase (Homo sapiens) was 50.4 µM (active) and inactive; in assay [5], 28.4 µM (active) and inactive; in assay [6] it was “inactive and 19.3 µM (active)”; in assay [12], 40.4 µM (active) and inactive.

Take `N#Cc1cc(Br)c(O)c(Br)c1`: the Potency in [1] was 68.5 µM (active); in assay [18] it was 68.5 µM (active) and 52.5 µM (active); in assay [9], 54.9 µM (active) and 21.1 µM (active). Further, the Potency result (in [2]; in assay [14]; in assay [3]; in assay [15]; in assay [4]; in the assay with Aromatase (Homo sapiens)) was “inactive” each time. The Potency entry in assay [5], in [7], in [8], in assay [10], in assay [11] and in assay [12] was “inactive” in each case. In addition, the Potency result in [19] is “inactive”.

Regarding `C[C@]12CCC(=O)C[C@@H]1CC[C@@H]1[C@@H]2CC[C@]2(C)[C@@H](O)CC[C@@H]12`, the Potency in assay [1] was 48 µM (active); in assay [17], 27 µM (active). Also, the Potency result (in assay [2]; in assay [3]; in assay [4]; with Aromatase (Homo sapiens); in assay [5]; in assay [7]) was “inactive” throughout. For the same compound, the Potency entry in [10], in assay [11], in [12], in assay [19] and in assay [13] was “inactive” each time.

With `Cc1ccc(OP(=O)(Oc2ccc(C)cc2)Oc2ccc(C)cc2)cc1`, the Potency entry (in assay [1]; in assay [2]; in assay [3]; in assay [4]; in the assay with Aromatase (Homo sapiens); in [5]) was “inactive” throughout. Besides, the Potency result in assay [7], in assay [8], in assay [10], in assay [17], in assay [11] and in assay [12] was “inactive” each time. Moreover, in assay [13], the Potency entry is “inactive”.

As to `CCN(CC)N=O`, the Potency result (in assay [1]; in assay [2]; in assay [3]; in assay [4]; with Aromatase (Homo sapiens); in [5]) was “inactive” in each case. Further, the Potency result in assay [6], in assay [7], in assay [8], in assay [9], in [10] and in assay [17] was “inactive” in each case. Besides, the Potency entry in [11], in [12], in [19] and in assay [13] was “inactive” each time.

Take `Clc1nc(Cl)nc(Cl)n1`: the Potency result in assay [1], in assay [2], in assay [14], in assay [3], in [15] and in [18] was “inactive” in each case. For the same compound, the Potency entry (in assay [4]; with Aromatase (Homo sapiens); in assay [5]; in assay [6]; in assay [7]; in assay [9]) was “inactive” each time. The Potency entry in [10], in [17], in assay [11] and in [12] was “inactive” throughout.

For the compound `COP(=O)(OC)OC`, the Potency result in assay [1], in [2], in [14], in [15], in assay [16] and in assay [18] was “inactive” throughout. The Potency entry (in [4]; with Aromatase (Homo sapiens); in assay [5]; in [7]; in assay [9]; in [10]) was “inactive” throughout. Besides, the Potency result in [17], in assay [11], in assay [12] and in [13] was “inactive” in each case.

Consider `COc1ccc(C(CN(C)C)C2(O)CCCCC2)cc1` (configuration not stated), for which the Potency entry (in assay [1]; in assay [2]; in [3]; in assay [4]; with Aromatase (Homo sapiens); in assay [5]) was “inactive” in each case. In addition, the Potency entry in assay [7], in [8], in assay [9], in assay [10], in [17] and in [11] was “inactive” each time. Besides, the Potency entry in assay [12] and in assay [13] was “inactive” throughout.
